In PubChem BioAssay AID1376 (SRMLSC, 2008):
The campaign covered roughly 220,000 compounds. About 530 (0.24%) were called active. Many of the other results were omitted from the sample, so actives are more common in it than they were. Entries with a potency or affinity are not part of this list. Values without a mark were called inactive. Rule as the data show it: active = inhibition above about 13%; inconclusive = no clear call, values can overlap the other calls; inactive = below that.

Molecular target: Bifunctional protein GlmU (Mycobacterium tuberculosis (strain ATCC 25618 / H37Rv)) (UniProt P9WMN3)
Sequence (P9WMN3 whole entry, looked up): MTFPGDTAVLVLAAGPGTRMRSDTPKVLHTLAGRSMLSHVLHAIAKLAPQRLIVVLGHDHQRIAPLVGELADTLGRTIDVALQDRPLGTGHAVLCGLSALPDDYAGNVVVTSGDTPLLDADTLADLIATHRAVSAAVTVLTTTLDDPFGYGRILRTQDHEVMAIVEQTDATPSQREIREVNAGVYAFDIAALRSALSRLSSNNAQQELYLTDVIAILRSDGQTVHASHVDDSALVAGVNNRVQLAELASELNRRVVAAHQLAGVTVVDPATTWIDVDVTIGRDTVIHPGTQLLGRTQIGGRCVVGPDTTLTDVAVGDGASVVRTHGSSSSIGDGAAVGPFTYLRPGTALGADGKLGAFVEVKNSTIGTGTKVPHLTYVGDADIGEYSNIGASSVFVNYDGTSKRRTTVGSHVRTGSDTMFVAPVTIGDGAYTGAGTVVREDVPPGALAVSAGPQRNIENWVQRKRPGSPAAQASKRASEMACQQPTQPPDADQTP
Experiment: inhibition of mycobacterial GlmU enzyme – biochemical, glucosamine-1-phosphate acetyltransferase (AID 1376);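 also: 0% = complete reaction with vehicle and 100% = reaction without substrate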
Details: M. tuberculosis GlmU acetyltransferase enzyme assay; hits give high values;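 tested at 30 µM in the primary screen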

Compound | inhibition
O=C(Nc1ccccc1)c1ccc2nc(-c3ccco3)c(-c3ccco3)nc2c1 | 2.41%
COc1ccccc1C(=O)O/N=C(\N)c1ccccn1 | 6.05%
Cc1cc(N)n(-c2ccc3ccccc3c2)n1 | 0.94%
Cc1ccc(N2NC(=O)/C(=C/c3ccc(-c4ccc(Cl)c(C(=O)O)c4)o3)C2=O)cc1 | 7.4%
O=C(/C=C/c1ccco1)Nc1ccccc1N1CCCC1 | -0.88%
N#CCCN(Cc1cccnc1)C(=S)NC(=O)C1CC1 | -4.01%
O=C(c1ccccc1)c1ccccc1C(=O)N1CCCC1 | 13.3% (active)
Cc1cccc(OCCNC(=O)c2ncn[nH]2)c1 | 1.93%
Cc1ccc(-n2nc3c(c2NC(=O)c2ccc4c(c2)OCO4)CSC3)cc1 | -1.67%
COc1ccc(C/C(C)=N/NC(=S)Nc2ccccc2F)cc1 | -0.55%
C=CCN(CC=C)C(=O)Nc1cc(Cl)ccc1OC | 6.87%
COC(=O)c1ccccc1NC(=O)CSc1nnc(-c2cccnc2)n1C | 3.07%
CCOc1ncccc1C(=O)Nc1nnc(C2CC2)s1 | 8.29%
O=C(NNS(=O)(=O)c1cc(Cl)cc(Cl)c1)c1sccc1-n1cccc1 | 13.9% (active)
COc1cccc(C2=NN(C(=O)c3ccco3)C(O)(C(F)(F)F)C2)c1 (stereo not given) | 3.28%
Cc1ccccc1NC(=O)CS(=O)(=O)c1cn(CC(=O)N2CCOCC2)c2ccccc12 | -2.25%
Cc1cc(=O)oc2cc(OCC#N)ccc12 | -3.06%
COC(=O)c1nnn(-c2nc(N3CCOCC3)nc(N3CCOCC3)n2)c1C | 0.09%
O=C1NC(=O)N(c2ccccc2)C(=O)/C1=C/c1ccc(Sc2ccccc2)o1 | 19.6%
Cc1cc(NC(=O)C2CCCCC2C(=O)O)no1 (stereo not given) | -2.61%
Cc1ccc(OCC(=O)Nc2ccc3c(c2)OCO3)c(C)c1 | 7.84%
O=C(NCCO)Nc1ccc2nc(-c3ccco3)c(-c3ccco3)nc2c1 | 19.4% (active)
C=CCN1C(=O)/C(=C/c2ccc(OC(C)=O)c(OCC)c2[N+](=O)[O-])SC1=S | -0.95%
COC1=C(OC)C(=O)C(CCCCCCCCCCO)=C(C)C1=O | -5.02%
CCCNC(=O)c1cc(-c2ccc(OC)cc2)n(CCCOC)c1C | 4.42%

Compound | inhibition
S=c1[nH]nc(COc2ccccc2)n1/N=C/c1ccco1 | 3.61%
COc1ccccc1CNC(=O)CCS(=O)(=O)c1ccc2c(c1)CCCN2C(C)=O | 15.2% (active)
O=C(NCc1n[nH]c(=S)n1-c1cccc(C(F)(F)F)c1)c1ccc(S(=O)(=O)N2CCCC2)cc1 | -1.04%
Cc1ccc(/C=N/NC(=O)C(C)Oc2ccccc2[N+](=O)[O-])s1 (stereo not given) | -0.21%
CC1(C)CC(=O)C2=C(C1)NC(=O)CC2c1ccc(N(CCC#N)CCC#N)cc1 (stereo not given) | -4.28%
Cc1cc(/C=C2\SC(=S)NC2=O)c(C)n1C | 5.92%
O=C1/C(=C/c2ccco2)SC(=S)N1C1CCS(=O)(=O)C1 (stereo not given) | 5.66%
Cc1cc(OCCCC(=O)NC2=NCCS2)ccc1Cl | -5.02%
COc1cccc(/C=N/N2C(=O)CSC2=S)c1O | 5.18%
O=C1NC(=O)/C(=C\c2ccc(O)cc2O)S1 | 12.9% (active)
CN1CCN(C(=S)Nc2ccccc2Cl)CC1 | 7.2%
COc1ccc(C(=O)NC(=S)NC(C)C)cc1Br | 4.89%
Cc1cc(C)nc(Sc2ccc(/C=C(\C#N)C(=O)Nc3ccccc3)o2)n1 | -0.9%
O=C(O)CC(C(=O)Nc1ccc(Cl)c(Cl)c1)C1CCCO1 (stereo not given) | 5.87%
CN(C(=O)COC(=O)c1n[nH]c2ccccc12)c1ccccc1 | -0.77%
CCc1nnc(NC(=O)C2CCCN(S(=O)(=O)c3ccc(OC)cc3)C2)s1 (stereo not given) | -3.09%
CCn1c2ccccc2c2cc(NC(=O)CSc3nnc(-c4ccc(OC)c(OC)c4)n3N)ccc21 | 3.95%
CCOC(=O)c1c(C2CC2)csc1NC(=O)COC(=O)c1cnc(Cl)c(Cl)c1 | 4.42%
Clc1nssc1=Nc1ccccc1 | 14.6% (active)
COc1ccc(C2CC(c3ccccc3)=NN2C(=O)c2cccs2)cc1 (stereo not given) | 0.55%
Cc1nn(-c2cccc(C(F)(F)F)c2)c(Cl)c1/C=N/Nc1cccc(C(=O)O)c1 | -2.39%
O=C1CN=C(c2ccc(Br)cc2)c2oc3ccccc3c2N1 | 14.2% (active)
CSc1ccccc1NC(=O)Nc1cccc(Cl)c1 | 1%
Cc1nc2c(=O)n(-c3ccc(F)c(Cl)c3)nc(C)c2s1 | -1.25%
O=C1C(Cl)=C(NCCc2ccccc2)C(=O)N1CCc1ccccc1 | 1.54%

Compound | inhibition
O=C(c1ccccc1F)N1CCN(c2ccc([N+](=O)[O-])c(NCc3cccnc3)c2)CC1 | 4.22%
CCOc1ccc(N2C(=O)CC(n3nc(C)cc3C)C2=O)cc1 (stereo not given) | 1.73%
Cc1cc(S(=O)(=O)NCc2ccccc2)ccc1OCC(=O)N1CCOCC1 | 0.4%
COc1ccc(OCCC(=O)OCc2c(C)noc2C)cc1 | 3.9%
COC(C[C@@H]1O[C@@H]1C(=O)[C@@H](C)OCc1ccccc1)OC | 14.7% (active)
CC12CCC(C(=O)NNc3ccccc3)(OC1=O)C2(C)C (stereo not given) | -5.23%
O=C(Nc1cccc2ccccc12)C1CCN(C(=O)Cc2ccccc2)CC1 | 0.74%
Cc1noc(C)c1COC(=O)CCOc1ccccc1 | 13.2% (active)
S=C=Nc1ccccn1 | -0.05%
COC(C/C=C\[C@H](O)COCc1ccccc1)OC | 6.23%
CC(=O)c1ccc(N2CCN(C(=O)Nc3cccc(F)c3)CC2)cc1 | -1.45%
O=C(NCc1ccc(F)cc1)C1CCCN(c2nc3ccsc3c(=O)s2)C1 (stereo not given) | 2.37%
OC1(CNCc2cn[nH]c2-c2cc3ccccc3o2)CCCCC1 | 14.3% (active)
Cc1cc(C)n2nc(CC(=O)NCc3ccc(F)cc3)nc2n1 | 3.44%
Oc1ccc(N=Nc2nccs2)c(O)c1 | 53.5% (active)
C/C(=N\NC(=O)c1ccc(F)cc1)c1cccc(NC(=O)c2ccco2)c1 | 1.13%
Cc1nc2cc(NC(=O)NCc3ccc4c(c3)OCO4)ccc2o1 | 0.01%
O=C(NCC(=O)N(c1ccccc1)C(C(=O)NC1CCCCC1)c1cccnc1)c1cccs1 (stereo not given) | -3.93%
Cc1csc(NC(=O)c2sc3nc(-c4cccs4)ccc3c2N)n1 | 0.71%
O=C1NC(=O)N(Cc2ccccc2Cl)C(=O)/C1=C/c1cccs1 | 1.69%
O=C(O)CCCN1C(=O)/C(=C/C=C/c2ccco2)SC1=S | 5.29%
Brc1ccc(CSc2ccc3nnc(-c4ccccn4)n3n2)cc1 | -0.66%
CCOC(=O)C1=C2NC(=O)c3ccccc3N2C(=O)C1 | 13.7% (active)
Cc1ccc(Sc2cc(C(F)(F)F)nc(N(C)C)n2)cc1 | -0.68%
NC(=O)c1ccccc1NC(=O)Nc1cccc(Cl)c1 | 14.1% (active)

Compound | inhibition
O=c1c2ccccc2nc(N2CCCC2)n1-c1ccccc1 | 13.9% (active)
O=C(O[C@@H]1OC2COC(=O)c3cc(O)c(O)c(O)c3-c3c(cc(O)c(O)c3O)C(=O)O[C@@H]([C@H]1O)[C@@H]2O)c1cc(O)c(O)c(O)c1 | 30.4%
CCN(CC)CCOC(c1ccccc1)c1ccc(C)cc1 (stereo not given) | 13.5% (active)
CCn1c(SCC(=O)N2CCc3ccccc32)nc2c(c1=O)SC(C)C2 (stereo not given) | 2.91%
O=C(O)c1cccc(-n2cccc2/C=C2/NC(=O)N(c3cccc(Cl)c3)C2=O)c1 | 2.42%
CCCCOC(=O)CSc1nc2ccccc2o1 | 6.41%
CC(C)(C)C1CCC2(CC1)CC(=O)c1ccccc1O2 (stereo not given) | 0.53%
Cc1cccc2cc(C#N)c(NCc3ccccc3)nc12 | 1.49%
CCOC(=O)c1cnc2c(c(C)nn2C)c1Oc1ccccc1F | 3.91%
O=C(Nc1ccc(F)cc1)c1ccc2nsnc2c1 | -5.81%
COc1ccc2cc3cc(C(=O)NCCN4CCc5ccccc5C4)sc3nc2c1 | 4.04%
O=C(Nc1ncc(Cc2cccc(C(F)(F)F)c2)s1)c1ccc(-c2cccc([N+](=O)[O-])c2)o1 | -6.86%
COc1cc(C(=O)O)ccc1Cl | 1.44%
CCOc1ccc(/C=C2/SC(=O)NC2=S)cc1 | -3.11%
COC(=O)c1ccccc1NC(=O)/C=C/c1ccco1 | -3.26%
O=[N+]([O-])c1cccc(/C=N/n2c(COc3ccccc3)n[nH]c2=S)c1 | 9.99%
O=c1[nH][nH]c2c(N=Cc3ccccc3O)ccc(F)c12 | 28.6% (active)
COC(=O)c1ccc(OCCOc2ccc(C(=O)OC)cc2)cc1 | -4.5%
O=C(O)c1cccc(-n2cccc2/C=C2\NC(=O)N(Cc3ccc(F)cc3)C2=O)c1 | 13.9% (active)
CCNCCNc1ccc(Cl)cc1[N+](=O)[O-] | 0.23%
Cc1cc(C)c(C#N)c(SC2CCCCC2=O)n1 (stereo not given) | 0.86%
COc1ccc2ccccc2c1C1CC(=O)N2CN(C)CSC2=C1C#N (stereo not given) | 13.8% (active)
O=C1N[C@@H](Cc2ccccc2)C(=O)N2[C@@H]1C[C@@]1(Br)c3ccccc3N(S(=O)(=O)c3ccccc3)[C@@H]21 | 3.3%
COCCn1c(Cc2ccccc2)nnc1SCC(=O)Nc1ccccc1 | 2.41%
CCOC(=O)C1(Cc2ccc(Cl)cc2)CCN(C(=O)C2CCCO2)CC1 (stereo not given) | 1.7%
